Records with an inconclusive call do not appear. Calls of active or inactive are those of the source. Unless noted, calls follow the shape of the dose curve; as a rule, active = well fitted cell-killing curve with a large enough effect; inconclusive = small, poorly fitted or top-dose-only effect; inactive = flat fitted curve, though single readings scatter.
Tests used:
[1] = Cell Viability - LYMP2-025 (AID 976); also: series mostly up to about 92 µM
Summary of the method: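 In qHTS format, LYMP2-025 lymphoblastoid cells in complete culture medium received compound for 24 hr; ATP-based CellTiter-Glo signal gave viability, with AC50 derived by Hill equation.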

[2] = Cell Viability - LYMP2-002 (AID 977);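 also: series mostly up to about 92 µM; compound exposure lasted 24 h at 37 °C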
Summary of the method: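 Cytotoxicity is scored as concentration-dependent loss of cellular ATP in a human lymphoblastoid line after 24 hr compound treatment at 37 C. AC50 is obtained by modelling concentration-response data with the Hill equation.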

[3] = Cell Viability - LYMP2-006 (AID 978);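 also: series mostly up to about 92 µM; cells exposed to compound for 24 hours; nearly all actives have a fitted effect of over 60% in size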
Summary of the method: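 Human lymphoblastoid cells (LYMP2-006), 2500/well in complete medium, were treated with compound for 24 hr at 37 C. Cellular ATP was read by CellTiter-Glo luminescence after 30 min, and AC50 values came from Hill-equation fits of concentration-response data.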

[4] = Cell Viability - LYMP2-007 (AID 979);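 also: cells exposed to compound for 24 h before reading; nearly all actives have a fitted effect of over 60% in size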
Summary of the method: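 Acute toxicity is scored as a concentration-dependent fall in intracellular ATP in human lymphoblastoid cells treated 24 hr at 37 C, measured by luciferase luminescence; Hill-equation modelling yields AC50.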

[5] = Cell Viability - LYMP2-008 (AID 980); also: nearly all actives have a fitted effect of over 60% in size
Summary of the method: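 Acute cytotoxicity is scored as concentration-dependent loss of cellular ATP in a human lymphoblastoid line after 24 hr treatment at 37 C. ATP is quantified by luciferase luminescence.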

[6] = Cell Viability - LYMP2-012 (AID 982);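 also: cellular ATP by luciferase luminescence where a drop means cytotoxicity; cells exposed to compound for one day before reading; nearly all actives have a fitted effect of over 55% in size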
[7] = Cell Viability - LYMP2-014 (AID 983); also: series mostly up to about 92 µM; nearly all actives have a fitted effect of over 50% in size
Summary of the method: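 Decrease in intracellular ATP after 24 hr treatment at 37 C, measured by luciferase luminescence, indicated cytotoxicity. Concentration-response data were fitted with the standard Hill equation to give AC50.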

[8] = Cell Viability - LYMP2-016 (AID 984);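 also: cells exposed to compound for 24 hours at 37 °C; nearly all actives have a fitted effect of over 55% in size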
Summary of the method: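 Human lymphoblastoid LYMP2-016 cells, 2500 per well, treated with compounds for 24 h at 37 C. Viability read as intracellular ATP by CellTiter-Glo luminescence after 30 min at room temperature; AC50 from Hill fits of concentration-response.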

[9] = Cell Viability - LYMP2-018 (AID 985);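 also: compound exposure lasted 24 hr at 37 °C; nearly all actives have a fitted effect of over 50% in size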
Summary of the method: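 Acute cytotoxicity is scored as a concentration-dependent drop in intracellular ATP after 24 hr exposure of the lymphoblastoid line in complete culture medium, measured by luciferase luminescence. Potency is expressed as AC50 from Hill modelling.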

[10] = Cell Viability - LYMP2-020 (AID 986); also: series mostly up to about 92 µM; nearly all actives have a fitted effect of over 55% in size
Summary of the method: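 Acute cytotoxicity in a human lymphoblastoid line is scored as a concentration-dependent fall in cellular ATP after 24 hr at 37 C in complete medium. The positive control is tetraoctylammonium bromide, and potency is given as Hill-fit AC50.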

[11] = Cell Viability - LYMP2-022 (AID 987); also: nearly all actives have a fitted effect of over 55% in size
Summary of the method: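 Acute toxicity in a human lymphoblastoid line is scored as decreased intracellular ATP after 24 hr compound treatment at 37 C. ATP is measured by CellTiter-Glo luminescence; curves are fitted with the Hill equation to give AC50.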

[12] = Cell Viability - LYMP2-024 (AID 988); also: nearly all actives have a fitted effect of over 60% in size
Summary of the method: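 Acute toxicity is measured as concentration-dependent loss of intracellular ATP in a human lymphoblastoid line treated 24 hours at 37 C. Luciferase luminescence quantifies ATP; AC50 values come from standard Hill-equation modelling.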

[13] = Cell Viability - LYMP2-026 (AID 989); also: nearly all actives have a fitted effect of over 50% in size
Summary of the method: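 Concentration-dependent loss of intracellular ATP in human lymphoblastoid cells after 24 hr at 37 C, quantified by luciferase luminescence. AC50 derived from standard Hill equation.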

[14] = Cell Viability - LYMP1-002 - Assay at 24 hr (AID 993)
Summary of the method: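 qHTS, LYMP1-002 lymphoblastoid, 24 h cpd, 37 C, CellTiter-Glo ATP luminescence; AC50 via Hill eq.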

[15] = Cell Viability - LYMP1-002 - Assay at 40 hr (AID 994); also: nearly all actives have a fitted effect of over 60% in size
Summary of the method: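 Viability in the human lymphoblastoid line was measured as intracellular ATP via CellTiter-Glo after 40 hr compound exposure. Tetraoctylammonium bromide served as positive control.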

[16] = qHTS Assay for Identification of Small Molecule Inducers of Hypoxia Response (AID 2120; active = well fitted curve in the direction sought with a large enough effect in the signal ratio, with a control signal flat, not every such curve was filed as active; the % refers to the signal ratio)
Summary of the method: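 Induction of beta-lactamase reporter activity was measured in CellSensor HRE-bla ME-180 cells after 17 h compound treatment at 37 degrees C, using CCF4 substrate and the 460nm/530nm emission ratio to derive AC50 values.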

[17] = target: Estrogen receptor (Homo sapiens) (UniProt P03372); experiment: qHTS assay for small molecule antagonists of estrogen receptor alpha signaling (AID 588513; active = well fitted curve in the direction sought with a large enough effect in the signal ratio, with a control signal flat, not every such curve was filed as active; the % refers to the signal ratio)
Sequence of Estrogen receptor (Homo sapiens) (P03372 whole entry, looked up): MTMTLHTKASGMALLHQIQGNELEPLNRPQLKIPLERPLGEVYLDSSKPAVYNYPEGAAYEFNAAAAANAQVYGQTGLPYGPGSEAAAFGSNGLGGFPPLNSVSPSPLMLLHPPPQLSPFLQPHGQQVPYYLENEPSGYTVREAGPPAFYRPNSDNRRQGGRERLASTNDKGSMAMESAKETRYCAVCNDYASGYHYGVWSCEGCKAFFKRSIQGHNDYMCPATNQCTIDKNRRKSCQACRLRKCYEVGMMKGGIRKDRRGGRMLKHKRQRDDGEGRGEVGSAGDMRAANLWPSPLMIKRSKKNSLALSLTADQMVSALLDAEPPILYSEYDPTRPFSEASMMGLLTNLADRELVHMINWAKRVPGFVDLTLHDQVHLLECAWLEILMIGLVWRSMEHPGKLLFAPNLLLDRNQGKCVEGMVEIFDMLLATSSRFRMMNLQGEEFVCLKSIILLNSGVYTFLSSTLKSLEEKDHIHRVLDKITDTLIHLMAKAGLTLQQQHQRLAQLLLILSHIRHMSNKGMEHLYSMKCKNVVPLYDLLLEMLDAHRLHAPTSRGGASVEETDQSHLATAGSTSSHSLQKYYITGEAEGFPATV
Summary of the method: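 ER-alpha-UAS-bla GripTite HEK 293 cells in 2% charcoal/dextran-treated FBS medium; compounds titrated (1:2, duplicate), then stimulated with 0.5 nM 17-beta-estradiol for 18 h at 37C. CCF4 beta-lactamase fluorescence; Hill-fit IC50 and efficacy.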

[18] = target: Estrogen receptor (Homo sapiens) (UniProt P03372); experiment: qHTS assay for small molecule agonists of estrogen receptor alpha signaling (AID 588514; calls by dose curve; also: nearly all actives have a fitted effect of over 70% in size)
Summary of the method: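 Reporter-gene assay. […] controls beta-lactamase in HEK 293 GripTite cells; after 18 hrs with compound, CCF4 substrate is added for 2 hrs and fluorescence is read.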

[19] = target: Glucocorticoid receptor (Homo sapiens) (UniProt P04150); experiment: qHTS assay for small molecule antagonists of glucocorticoid receptor signaling (AID 588533; active = well fitted inhibition curve with a large enough effect in the signal ratio, with a control signal flat, not every such curve was filed as active; the % refers to the signal ratio;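 also: cells stimulated with 2 nM dexamethasone as agonist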)
Sequence of Glucocorticoid receptor (Homo sapiens) (P04150 whole entry, looked up): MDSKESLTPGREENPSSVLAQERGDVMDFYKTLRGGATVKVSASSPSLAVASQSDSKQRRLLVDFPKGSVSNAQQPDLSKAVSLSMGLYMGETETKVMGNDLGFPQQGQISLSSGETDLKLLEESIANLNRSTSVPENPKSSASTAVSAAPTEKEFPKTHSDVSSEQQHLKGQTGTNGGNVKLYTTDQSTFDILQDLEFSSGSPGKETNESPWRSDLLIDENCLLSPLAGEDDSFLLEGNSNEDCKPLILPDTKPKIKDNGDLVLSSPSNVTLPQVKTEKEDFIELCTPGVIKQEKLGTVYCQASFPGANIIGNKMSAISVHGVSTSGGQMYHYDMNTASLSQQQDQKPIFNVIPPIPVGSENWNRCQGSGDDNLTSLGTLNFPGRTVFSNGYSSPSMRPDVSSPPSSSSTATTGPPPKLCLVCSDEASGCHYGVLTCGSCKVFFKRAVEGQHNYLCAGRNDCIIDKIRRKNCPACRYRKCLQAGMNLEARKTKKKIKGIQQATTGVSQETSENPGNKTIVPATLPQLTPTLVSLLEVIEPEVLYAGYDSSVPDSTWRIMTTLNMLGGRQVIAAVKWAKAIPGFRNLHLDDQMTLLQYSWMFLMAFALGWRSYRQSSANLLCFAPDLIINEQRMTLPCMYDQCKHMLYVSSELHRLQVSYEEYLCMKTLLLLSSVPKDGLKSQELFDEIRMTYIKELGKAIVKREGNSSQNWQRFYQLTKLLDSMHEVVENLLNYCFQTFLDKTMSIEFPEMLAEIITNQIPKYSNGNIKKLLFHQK
Summary of the method: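 Antagonist-mode qHTS: compound titrations added to GRE-bla HeLa cells, then dexamethasone 2 nM final; 18 h, 37 C. CCF4 FRET fluorescence normalized to dexamethasone and DMSO; IC50 from Hill fit.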

[20] = target: Peroxisome proliferator-activated receptor gamma (Homo sapiens) (UniProt P37231); experiment: qHTS assay for small molecule agonists of peroxisome proliferator-activated receptor gamma signaling (AID 588536; active = well fitted curve in the direction sought with a large enough effect in the signal ratio, with a control signal flat, not every such curve was filed as active; the % refers to the signal ratio)
Sequence of Peroxisome proliferator-activated receptor gamma (Homo sapiens) (P37231 whole entry, looked up): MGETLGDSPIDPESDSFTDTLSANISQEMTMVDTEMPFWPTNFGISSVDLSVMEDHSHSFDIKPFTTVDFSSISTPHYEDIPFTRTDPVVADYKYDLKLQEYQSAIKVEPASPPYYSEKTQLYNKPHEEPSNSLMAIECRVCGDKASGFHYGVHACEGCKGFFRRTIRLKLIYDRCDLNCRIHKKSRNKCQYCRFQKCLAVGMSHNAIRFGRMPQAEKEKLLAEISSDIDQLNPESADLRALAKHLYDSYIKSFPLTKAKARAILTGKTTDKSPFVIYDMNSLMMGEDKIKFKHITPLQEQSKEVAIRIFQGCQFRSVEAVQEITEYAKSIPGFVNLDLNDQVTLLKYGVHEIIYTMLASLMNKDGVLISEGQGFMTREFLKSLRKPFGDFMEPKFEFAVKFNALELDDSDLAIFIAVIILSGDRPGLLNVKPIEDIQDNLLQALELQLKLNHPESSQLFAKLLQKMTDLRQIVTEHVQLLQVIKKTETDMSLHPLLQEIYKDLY
Summary of the method: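 Test agents, titrated, stimulated HEK293 UAS-bla cells overnight (16 h, 37 C). Substrate CCF4 was then added for two hours at room temperature before fluorescence reading.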

[21] = target: Peroxisome proliferator-activated receptor gamma (Homo sapiens) (UniProt P37231); experiment: qHTS assay for small molecule antagonists of peroxisome proliferator-activated receptor gamma signaling (AID 588537; active = well fitted inhibition curve with a large enough effect in the signal ratio, with a control signal flat, not every such curve was filed as active; the % refers to the signal ratio;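 also: reporter cells co-stimulated with 50 nM rosiglitazone agonist during compound treatment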)
Summary of the method: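 Inhibitors of agonist-stimulated UAS-bla reporter activity were sought in HEK293 cells; rosiglitazone (50 nM) defined full signal and DMSO baseline. Curves fitted to Hill model gave IC50 and efficacy.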

[22] = target: Vitamin D3 receptor (Homo sapiens) (UniProt P11473); experiment: qHTS assay for small molecule antagonists of vitamin D receptor signaling (AID 588541; calls by dose curve;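 also: receptor activated by calcitriol during compound treatment; series mostly up to about 77 µM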)
Sequence of Vitamin D3 receptor (Homo sapiens) (P11473 whole entry, looked up): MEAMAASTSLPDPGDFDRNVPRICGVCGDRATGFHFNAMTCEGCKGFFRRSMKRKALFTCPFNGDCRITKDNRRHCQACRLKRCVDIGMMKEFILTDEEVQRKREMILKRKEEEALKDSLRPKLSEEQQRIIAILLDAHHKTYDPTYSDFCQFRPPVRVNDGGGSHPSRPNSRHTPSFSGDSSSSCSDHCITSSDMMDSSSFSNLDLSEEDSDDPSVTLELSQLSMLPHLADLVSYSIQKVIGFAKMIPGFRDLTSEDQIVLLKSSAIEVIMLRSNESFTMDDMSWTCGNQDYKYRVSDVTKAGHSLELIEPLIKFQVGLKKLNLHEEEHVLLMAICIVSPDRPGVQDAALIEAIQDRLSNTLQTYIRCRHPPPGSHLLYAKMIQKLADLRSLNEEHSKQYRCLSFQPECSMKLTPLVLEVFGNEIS
Summary of the method: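 Antagonist-mode beta-lactamase reporter assay: HEK293T VDR-UAS-bla cells were exposed to titrated compound alongside 1-alpha,25-dihydroxyvitamin D3 at 3 nM final for 16 h. Values were normalized to the 50 nM agonist control and DMSO basal, with IC50 and efficacy from Hill equation fits.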

Measured: Potency

CCCCOC(=O)c1ccccc1C(=O)OCCCC
inactive: all assays above
